Data reported in the supplement of paper PMC8387472.
Structures can show the parent of a compound that is named as a salt. ± gives the standard deviation of the averaged measurements.

These compounds were tested on mESC LDLR-Dup GFP reporter (SpCas9 MH-deletion repair) (assay: fraction of GFP+ cells relative to DMSO control (fold change); higher = more MH-deletion repair to in-frame LDLR (or more editing)). Conditions: 2 µM; 7 days post-transfection.

SMILES	fraction of GFP+ cells
N#Cc1ccc2ncnc(NCCc3ccccc3)c2c1 [Senexin A]	0.863 ± 0.11
COCCCc1sc(-c2ccccc2)nc1C(=O)Nc1ccccc1-c1nc2cc(CN3CCCC3)cnc2s1	1.15 ± 0.33
Cc1cc(N2C[C@@H](C)N[C@@H](C)C2)ncc1-c1ccc(-c2nc3c(ccn3C)c(=O)[nH]2)cc1	0.927 ± 0.33
CN(C)C(=O)c1cc2cnc(Nc3ccc(N4CCNCC4)cn3)nc2n1C1CCCC1 [Ribociclib (LEE011)]	1.04 ± 0.21
CC(NC(=O)c1ccccc1/N=C/c1c(O)ccc2ccccc12)c1ccccc1 (centres undefined) [Sirtinol]	1.45 ± 0.24
NC(=O)c1ccccn1 [Picolinamide]	1.08 ± 0.046
COc1cc(OCc2cccc(-c3ccccc3)c2C)cc(OC)c1CN1CCCC[C@H]1C(=O)O [pd-1/pd-l1 inhibitor 1]	0.898 ± 0.35
O=[N+]([O-])c1ccc(Nc2ccccc2-c2ccccc2)c2nonc12	0.854 ± 0.23
COc1nc(N)nc2c1ncn2[C@@H]1O[C@H](CO)[C@@H](O)[C@@H]1O [Nelarabine]	1.12 ± 0.14
CC(C)c1cnn2c(NCc3ccccc3)cc(NCCCCCCN)nc12	1.07 ± 0.18
CCc1ccc(CCOc2ccc(CC3SC(=O)NC3=O)cc2)nc1 (centres undefined) [Pioglitazone HCl]	1.11 ± 0.13
Nc1ncnc2c1ncn2[C@@H]1O[C@H](CO)[C@@H](O)[C@H]1O [Adenosine]	1.04 ± 0.13
C[C@H]1CNCCCN1S(=O)(=O)c1cccc2cncc(F)c12 [Ripasudil (K-115) hydrochloride dihydrate]	1.31 ± 0.45
Nc1ncn([C@@H]2O[C@H](CO)[C@@H](O)[C@H]2O)c(=O)n1 [Azacitidine]	1.1 ± 0.089
